Experimental findings from PubChem BioAssay are described below.

Calls of active or inactive are those of the source.

The subject of assay [1] is Plasmodium falciparum Sir2 (PF13_0152, Sir2A). Kind of assay: Plasmodium falciparum Sir2A binding compounds – biochemical, small-molecule microarray, 635 nm fluorescence, primary screen (AID 1098).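 Also: score merges spot fluorescence intensity with its signal-to-noise ratio.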 To be noted: fluorescence 635 nm, higher = more signal.
The nature of assay [2]: probe aDKK1 binding to arrayed compounds – biochemical, biotinylated probe, 635/667 nm fluorescence, primary screen (AID 1099).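 Also: score merges 667nm spot fluorescence with signal to noise across triplicate slides.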 Particulars: small-molecule microarray, higher = more signal.
A short description of assay [3]: probe aCHRDL2 binding to arrayed compounds – biochemical, biotinylated probe, 635/667 nm fluorescence, primary screen (AID 1100). To be noted: small-molecule microarray, higher = more signal.
Assay [4] can be described thus: change in splice reporter luminescence, either direction, cell-based, HEK293, spliceosome inhibition project, primary screen (AID 1101).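 Also: HEK293 cells carrying a splicing-competent luciferase reporter gene; test concentration not given here.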 Particulars: HEK293 splicing luciferase reporter, 24 h, higher = more signal, called active from +8 up or from −8 down.
For assay [5], the target named is Fibroblast growth factor 10 (Homo sapiens) (UniProt O15520). Kind of assay: compounds binding fibroblast growth factor 10 – biochemical, small-molecule microarray, 635 nm fluorescence, primary screen (AID 1102). To be noted: FGF10 binding, fluorescence 635 nm, higher = more signal.
In assay [6] the test system is glycogen synthase kinase-3 (GSK3A per assay name; protocol says GSK3B). Kind of assay: compounds binding glycogen synthase kinase-3 – biochemical, small-molecule microarray, 635 nm fluorescence, GSK3A, primary screen (AID 1103). Also: the record names both GSK3A and GSK3B. To be noted: fluorescence 635 nm, higher = more signal.
Assay [7] concerns the target Epidermal growth factor receptor (Homo sapiens) (UniProt P00533). The assay can be described thus: compounds binding epidermal growth factor receptor – biochemical, small-molecule microarray, 635 nm fluorescence, primary screen (AID 1104).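 Also: score merges 667 nm emission intensity with spot signal to noise over triplicate slides.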 To be noted: EGFR binding, higher = more signal.
Assay [8] deals with Follistatin-related protein 3 (Homo sapiens) (UniProt O95633). The assay can be described thus: compounds binding follistatin-related protein 3 – biochemical, small-molecule microarray, 635 nm fluorescence, primary screen (AID 1105).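 Also: score merges emission near 667 nm and signal to noise per printed spot across three slides.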 Particulars: FSTL3 binding, higher = more signal.
For assay [9], the target named is Dickkopf-related protein 1 (Homo sapiens) (UniProt O94907). Kind of assay: small molecules binding DKK1 protein – biochemical, small-molecule microarray, 635 nm fluorescence scan, primary screen (AID 1106).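 Also: score merges emission near 667 nm with signal to noise over three replicate slides.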 To be noted: higher = more signal.
Assay [10] has as its system Inhibin beta A chain (activin A). The assay can be described thus: small molecules binding activin A – biochemical, small-molecule microarray, 635 nm fluorescence scan, primary screen (AID 1107).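 Also: mouse activin A protein probed at 4.33 µg/mL on printed slides; score merges bound-protein fluorescence near 667 nm with spot signal-to-noise.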 To be noted: INHBA, higher = more signal.
Assay [11] relates to Human papillomavirus type 1a protein E7 (residues 44-93). Kind of assay: small molecules binding HPV E7 44-93 – biochemical, small-molecule microarray, residues 44-93, 635 nm fluorescence, primary screen (AID 1108).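 Also: E7 fragment applied at 1 µg/mL in TBST for 1 h at 4 C; score combines spot fluorescence with its signal to noise ratio.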 Particulars: fluorescence 635 nm, higher = more signal.
The nature of assay [12]: hepatitis C replication reporter changes, two-sided – Huh7 cells, luciferase reporter, HCV replication inhibitor project, primary screen (AID 1109).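 Also: huh7 hepatoma cells harbouring a luciferase neomycin HCV replicon reporter; luciferase luminescence as measure of HCV replicon replication; test concentration not given here.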 Particulars: Huh7 HCV replicon luciferase reporter, 48 h; higher = more signal. (In a reporter assay the amount or activity of a reporter protein is the signal.)
The target in assay [13] is Left-right determination factor 2 (Homo sapiens) (UniProt O00292). Kind of assay: small molecules binding LEFTY2 protein – biochemical, small-molecule microarray, 635 nm fluorescence scan, primary screen (AID 1110). To be noted: higher = more signal.
The target in assay [14] is Calmodulin-1 (Homo sapiens) (UniProt P0DP23). The assay can be described thus: small molecules binding calmodulin-1 with EGTA – biochemical, small-molecule microarray, Cy5-labelled CALM1, profiling panel (AID 1111).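 Also: labelled calmodulin applied in Tris saline Tween buffer holding calcium plus EGTA and DTT.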 Particulars: Cy5-CALM1 binding fluorescence, higher = more signal.
For assay [15] the target is unchanged. Kind of assay: small molecules binding Ca-loaded calmodulin-1 – biochemical, small-molecule microarray, Cy5-labelled CALM1, plus calcium, artefact control for SMM control-protein annotation, profiling panel (AID 1112).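 Also: score merges spot fluorescence with signal to noise from triplicate slides.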 Particulars: Cy5-CALM1 binding fluorescence, higher = more signal.
Assay [16] in a line: probe aWnt5a binding to arrayed compounds – biochemical, biotinylated probe, 635/667 nm fluorescence, primary screen (AID 1113).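 Also: score merges 667 nm fluorescence intensity with signal-to-noise per printed feature.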 To be noted: small-molecule microarray, higher = more signal.
Assay [17] in a line: probe aShh binding to arrayed compounds – biochemical, biotinylated probe, 635/667 nm fluorescence, primary screen (AID 1114).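 Also: probe is biotin-labelled aShh protein from a stem cell growth factor screen; measures binding of labelled protein to compounds printed on the slide; score merges feature fluorescence at 667 nm with signal-to-noise.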 Particulars: small-molecule microarray, higher = more signal.
A short description of assay [18]: probe aNog binding to arrayed compounds – biochemical, biotinylated probe, 635/667 nm fluorescence, primary screen (AID 1115).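 Also: probe is biotinylated aNog protein used at 0.15 µg/mL for 1 h at 4 C; z-score combines 667 nm fluorescence of each spot with its signal to noise.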 Particulars: small-molecule microarray, higher = more signal.
Assay [19] addresses Torsin-1A-interacting protein 1 (Homo sapiens) (UniProt Q5JTV8). Kind of assay: compound microarray binding of lysate hLAP1 – cell lysate, small-molecule microarray, COS7 lysate, 635/667 nm fluorescence, primary screen (AID 1116). To be noted: 635 nm fluorescence, higher = more signal.
Assay [20] concerns the target Alpha-bungarotoxin (Bungarus multicinctus) (UniProt P60615). The assay can be described thus: compounds binding labelled alpha-BTX control protein – biochemical, small-molecule microarray, Alexa647 label, 635/667 nm fluorescence, artefact control for SMM control protein annotation, profiling panel (AID 1117). Particulars: alpha-BTX-A647 binding fluorescence, higher = more signal.

Chain of Torsin-1A-interacting protein 1 (Homo sapiens) (Q5JTV8 whole entry, looked up): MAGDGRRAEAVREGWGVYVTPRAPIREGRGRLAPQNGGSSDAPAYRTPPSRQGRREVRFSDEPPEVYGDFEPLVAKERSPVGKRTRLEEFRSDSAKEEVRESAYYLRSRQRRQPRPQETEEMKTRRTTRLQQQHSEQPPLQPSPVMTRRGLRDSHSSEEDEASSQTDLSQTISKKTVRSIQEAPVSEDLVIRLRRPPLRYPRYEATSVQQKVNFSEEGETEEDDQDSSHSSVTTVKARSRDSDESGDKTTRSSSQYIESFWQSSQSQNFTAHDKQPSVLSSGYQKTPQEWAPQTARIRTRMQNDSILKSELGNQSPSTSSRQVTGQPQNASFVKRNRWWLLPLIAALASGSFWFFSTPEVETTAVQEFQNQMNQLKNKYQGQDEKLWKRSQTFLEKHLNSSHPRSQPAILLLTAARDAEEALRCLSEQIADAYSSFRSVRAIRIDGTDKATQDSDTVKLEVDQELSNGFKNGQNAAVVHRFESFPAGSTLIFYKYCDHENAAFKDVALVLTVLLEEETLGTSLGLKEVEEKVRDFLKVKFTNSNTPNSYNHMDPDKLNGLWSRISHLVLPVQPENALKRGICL
Chain of Left-right determination factor 2 (Homo sapiens) (O00292 whole entry, looked up): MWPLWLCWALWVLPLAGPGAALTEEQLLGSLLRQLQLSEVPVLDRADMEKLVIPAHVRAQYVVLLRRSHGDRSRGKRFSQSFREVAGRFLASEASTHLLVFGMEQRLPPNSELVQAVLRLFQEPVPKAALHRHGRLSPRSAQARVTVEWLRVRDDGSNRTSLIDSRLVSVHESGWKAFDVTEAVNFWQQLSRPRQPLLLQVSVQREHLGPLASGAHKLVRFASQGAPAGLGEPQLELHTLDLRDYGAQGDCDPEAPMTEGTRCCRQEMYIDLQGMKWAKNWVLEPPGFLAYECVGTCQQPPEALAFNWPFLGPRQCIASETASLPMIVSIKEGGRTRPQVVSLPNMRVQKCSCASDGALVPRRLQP
Chain of Alpha-bungarotoxin (Bungarus multicinctus) (P60615 whole entry, looked up): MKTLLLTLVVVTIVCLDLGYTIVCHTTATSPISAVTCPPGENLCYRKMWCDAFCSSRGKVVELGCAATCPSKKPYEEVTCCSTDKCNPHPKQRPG
Chain of Dickkopf-related protein 1 (Homo sapiens) (O94907 whole entry, looked up): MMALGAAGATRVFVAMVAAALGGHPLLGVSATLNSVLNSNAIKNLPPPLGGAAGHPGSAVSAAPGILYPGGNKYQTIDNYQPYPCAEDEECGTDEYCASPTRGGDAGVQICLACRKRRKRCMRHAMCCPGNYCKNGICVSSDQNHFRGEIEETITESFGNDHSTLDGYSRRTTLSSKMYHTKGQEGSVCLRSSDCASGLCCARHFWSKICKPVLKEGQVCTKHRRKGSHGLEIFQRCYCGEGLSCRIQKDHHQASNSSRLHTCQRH
Chain of Follistatin-related protein 3 (Homo sapiens) (O95633 whole entry, looked up): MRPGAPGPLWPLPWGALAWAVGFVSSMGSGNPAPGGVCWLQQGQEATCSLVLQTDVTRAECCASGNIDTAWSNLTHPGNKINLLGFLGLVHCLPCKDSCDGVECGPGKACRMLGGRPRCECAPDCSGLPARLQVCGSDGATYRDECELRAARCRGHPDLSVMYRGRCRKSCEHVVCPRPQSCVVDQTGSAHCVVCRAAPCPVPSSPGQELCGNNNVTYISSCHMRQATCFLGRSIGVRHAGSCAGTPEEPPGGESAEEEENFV
Chain of Fibroblast growth factor 10 (Homo sapiens) (O15520 whole entry, looked up): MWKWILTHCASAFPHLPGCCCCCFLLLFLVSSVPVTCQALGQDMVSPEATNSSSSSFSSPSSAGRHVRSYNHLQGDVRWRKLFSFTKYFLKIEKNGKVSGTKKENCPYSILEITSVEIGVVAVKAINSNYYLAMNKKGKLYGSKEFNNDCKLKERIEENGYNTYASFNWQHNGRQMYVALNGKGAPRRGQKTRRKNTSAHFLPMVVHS
Chain of Epidermal growth factor receptor (Homo sapiens) (P00533 whole entry, looked up): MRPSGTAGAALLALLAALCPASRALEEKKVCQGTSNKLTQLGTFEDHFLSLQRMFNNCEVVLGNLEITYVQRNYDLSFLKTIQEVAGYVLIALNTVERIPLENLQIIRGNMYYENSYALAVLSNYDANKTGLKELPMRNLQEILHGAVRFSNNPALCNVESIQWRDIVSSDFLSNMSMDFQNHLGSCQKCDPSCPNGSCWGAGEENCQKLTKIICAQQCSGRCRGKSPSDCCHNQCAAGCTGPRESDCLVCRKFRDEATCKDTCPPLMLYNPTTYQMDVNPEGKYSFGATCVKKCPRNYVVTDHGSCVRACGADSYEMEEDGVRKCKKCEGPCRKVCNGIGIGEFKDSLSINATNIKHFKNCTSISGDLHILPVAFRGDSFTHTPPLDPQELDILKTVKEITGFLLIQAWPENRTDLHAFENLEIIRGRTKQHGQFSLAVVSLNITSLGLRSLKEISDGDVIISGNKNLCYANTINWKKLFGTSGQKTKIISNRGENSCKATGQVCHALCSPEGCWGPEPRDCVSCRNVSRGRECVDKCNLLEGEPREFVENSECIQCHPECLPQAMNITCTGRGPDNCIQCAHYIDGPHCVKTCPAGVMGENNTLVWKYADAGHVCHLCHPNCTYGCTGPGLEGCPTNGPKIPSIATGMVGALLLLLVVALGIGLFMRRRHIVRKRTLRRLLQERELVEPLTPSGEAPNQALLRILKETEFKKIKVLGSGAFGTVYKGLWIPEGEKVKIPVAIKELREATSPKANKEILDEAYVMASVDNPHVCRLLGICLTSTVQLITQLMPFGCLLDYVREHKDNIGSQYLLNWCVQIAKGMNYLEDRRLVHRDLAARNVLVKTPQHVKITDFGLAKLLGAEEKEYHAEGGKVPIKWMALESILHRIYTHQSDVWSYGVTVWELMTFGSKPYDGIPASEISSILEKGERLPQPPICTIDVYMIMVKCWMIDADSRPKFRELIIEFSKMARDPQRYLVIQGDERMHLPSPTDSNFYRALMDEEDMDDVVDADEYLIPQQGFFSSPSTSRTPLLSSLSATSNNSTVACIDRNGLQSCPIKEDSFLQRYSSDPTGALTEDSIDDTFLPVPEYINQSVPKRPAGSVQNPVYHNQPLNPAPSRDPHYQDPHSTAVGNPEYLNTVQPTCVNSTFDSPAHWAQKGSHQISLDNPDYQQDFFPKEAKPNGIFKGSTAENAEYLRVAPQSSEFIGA

On to `CCOC(=O)CCN1C(=O)[C@H]2[C@H]3[C@H](O)[C@H](O)CC(=NNC(=O)OCc4ccc(OC)cc4)[C@@H]3CC[C@H]2C1=O`, for which the composite z-score in [1] is 0.0745; in [2], -0.0545; in [3], -0.476; in assay [5], 0.567; in [6], 0.754; in assay [7], 0.593. In addition, the composite z-score in assay [8] was 1.32; in assay [9] it was 0.819; in [10], 0.334; in assay [11] it was -0.75; in assay [13] it was 0.554; in assay [14], 0.715. In addition, the composite z-score in assay [15] is -0.0636; in assay [16], -0.124; in assay [17], -0.323; in assay [18], -0.118; in [19] it was 0.94; in assay [20], 1.21. Besides, the z-score in assay [4] is 0.454 (inactive); in assay [12], -0.552.

Turning to `CO[C@@H]1COC(=O)CCC[C@@H](C)[C@H](OC)COC(=O)[C@H](Cc2ccccc2)NC(=O)CC=C[C@H]1C`, the composite z-score in assay [1] is 0.637; in [2], -0.485; in assay [3] it was -0.497; in assay [5], -0.974; in assay [6], -0.999; in assay [7], 0.231. The composite z-score in assay [8] is 0.507; in assay [9] it was 0.915; in [10], 1.6; in assay [11], -1.68; in [13] it was 0.714; in assay [14] it was -1.16. Further, the composite z-score was -1.81 in assay [15]; -0.197 in assay [16]; 0.194 in assay [17]; 0.0596 in assay [18]; -0.405 in assay [19]; -0.0864 in assay [20]. Also, the z-score in assay [4] is -0.491 (inactive); in assay [12], -1.48.

Regarding `CC(C)=C1C(=O)C(c2ccccc2)=C2CN3C(=O)N(CCc4ccccc4)C(=O)[C@]3(Cc3ccc(F)cc3)[C@H]21`, the composite z-score in [1] is -0.0467; in assay [2], 0.993; in assay [3], 1.21; in assay [5] it was -0.625; in assay [6], -0.643; in [7] it was -2.06. Moreover, the composite z-score in assay [8] was -0.655; in assay [9] it was -1.92; in assay [10], 0.51; in [11], 0.891; in [13], -1.67; in [14], 0.327. The composite z-score in assay [15] is 0.32; in assay [16] it was 0.229; in assay [17], 0.0431; in assay [18], -0.761; in assay [19], -0.248; in assay [20] it was -0.547. For the same compound, the z-score in assay [4] was 0.762 (inactive); in assay [12], -0.864.

As to `CO[C@@H]1COC(=O)CC=C[C@@H](C)[C@@H]2C=C[C@H](O)[C@@H](COC(=O)[C@H](C)NC(=O)CC=C[C@H]1C)O2`, the composite z-score was 1.46 in assay [1]; -0.308 in assay [2]; -1.09 in assay [3]; 0.441 in assay [5]; 0.674 in assay [6]; 1.04 in assay [7]. Further, the composite z-score was 1.03 in assay [8]; 1.28 in [9]; 0.578 in assay [10]; -1.68 in assay [11]; 0.433 in assay [13]; -1.52 in [14]. Further, the composite z-score in assay [15] is -1.99; in [16], -0.103; in [17], -0.0035; in assay [18], -0.466; in assay [19], -0.0424; in assay [20], 0.304. For the same compound, the results for the z-score in [4] and in [12] were -1.09 (inactive) and -2.12, respectively.

As for `O=C1CCCC2OC12C(O)CCc1ccccc1` (stereo not given), the composite z-score is -0.2 in [1]; -0.45 in assay [2]; -0.503 in assay [3]; 0.558 in assay [5]; 0.263 in assay [6]; 0.548 in [7]. For the same compound, the composite z-score in assay [8] is 0.495; in assay [9], 0.372; in assay [10], 0.399; in assay [11], -0.118; in assay [13] it was 0.585; in [14] it was -0.429. For the same compound, the composite z-score in assay [15] is -0.552; in assay [16] it was 0.0516; in assay [17], -0.206; in assay [18] it was -0.175; in assay [19], 0.0788; in assay [20], 0.176. Further, the z-score in assay [4] is 0.00999 (inactive); in assay [12], -0.862.

On to `CCOC(=O)CCN1C(=O)[C@H]2[C@H]3[C@H](O)[C@H](O)CC(=NOC[C@@H](O)COCc4ccco4)[C@@H]3CC[C@H]2C1=O`, for which the composite z-score in assay [1] was 0.0645; in assay [2], 0.587; in assay [3], 0.437; in [5], -0.133; in [6] it was -0.412; in assay [7] it was -0.0138. The composite z-score in assay [8] is -0.295; in [9], -0.144; in [10], 0.383; in assay [11], 0.201; in assay [13] it was -0.157; in [14], 0.2. Besides, the composite z-score in assay [15] is 0.369; in assay [16], -0.0462; in assay [17], -0.223; in assay [18], -0.0381; in assay [19] it was 0.657; in assay [20] it was 0.557. Also, the z-score in assay [4] was 0.395 (inactive); in [12] it was 0.395.
